Among the data in PubChem BioAssay (EPA / NIEHS) are outcome and AC50 values, retold here.

The source made the active and inactive calls. How the source made its calls: active means hit-call score of the fitted dose curve at least 0.9, where 1 is the maximum; inactive means score below 0.9.

What all share (settings): mRNA level, 48 h; actives raise or lower the signal
Read-out in experiment [1]: Fatty acid synthase (Homo sapiens) (UniProt P49327)
In words: LTEA_HepaRG_FASN: Life Technologies and Expression Analysis (LTEA) Assay for Fatty Acid Synthase (FASN) using HepaRG (AID 2283448). In short, it runs like this: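 Cells were plated, cultured 48 h, switched to serum-free induction medium, then dosed in duplicate (max 100 uM, half-log dilutions, 0.5% DMSO) for 48 h. RNA was then isolated and FASN quantified by qRT-PCR.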

Read-out in experiment [2]: Cyclin D2 (CCND2), CCND2 (gene 894)
In words: LTEA_HepaRG_CCND2: Life Technologies and Expression Analysis (LTEA) Assay for Cyclin D2 (CCND2) using HepaRG (AID 2283449). The essentials:
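CCND2 transcript levels, quantified by qRT-PCR and normalised to three housekeeping genes, were fitted bidirectionally against 0.5% DMSO. HepaRG cultures were dosed 48 h in duplicate with an 8-point half-log series up to 100 uM.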

Read-out in experiment [3]: Cyclin Dependent Kinase Inhibitor 1A (CDKN1A), CDKN1A (gene 1026)
Kind of experiment: LTEA_HepaRG_CDKN1A: Life Technologies and Expression Analysis (LTEA) Assay for Cyclin Dependent Kinase Inhibitor 1A (CDKN1A) using HepaRG (AID 2283450). The essentials:
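Differentiated HepaRG cells in serum-free induction medium, exposed 48 h in duplicate to eight half-log concentrations up to 100 uM in 0.5% DMSO. mRNA measured by TaqMan qRT-PCR, normalized to ACTB, GAPDH, POLR2A; bidirectional fit versus DMSO.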

Read-out in experiment [4]: Cyclin D1 (CCND1), CCND1 (gene 595)
Kind of experiment: LTEA_HepaRG_CCND1: Life Technologies and Expression Analysis (LTEA) Assay for Cyclin D1 (CCND1) using HepaRG (AID 2283451).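 On AC50: TaqMan qRT-PCR transcript level normalised to ACTB GAPDH and POLR2A housekeeping genes.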 In short, it runs like this: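 Differentiated HepaRG cells exposed 48 h in serum-free induction medium to eight half-log concentrations from 100 uM top, 0.5% DMSO, duplicates. CCND1 mRNA measured by Fluidigm TaqMan qRT-PCR, normalised to ACTB, GAPDH, POLR2A; bidirectional fit.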

Read-out in experiment [5]: catalase (CAT), CAT (gene 847)
In words: LTEA_HepaRG_CAT: Life Technologies and Expression Analysis (LTEA) Assay for catalase (CAT) using HepaRG (AID 2283452). The essentials:
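Expression of CAT was quantified by TaqMan qRT-PCR with ACTB/GAPDH/POLR2A normalization after 48 h chemical exposure of HepaRG. Eight-point half-log series, top 100 uM, in 0.5% DMSO; gain or loss fitted against vehicle.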

Read-out in experiment [6]: flavin-containing dimethylaniline monooxygenases 3 (FMO3), FMO3 (gene 2328)
In words: LTEA_HepaRG_FMO3: Life Technologies and Expression Analysis (LTEA) Assay for flavin-containing dimethylaniline monooxygenases 3 (FMO3) using HepaRG (AID 2283453). The essentials:
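FMO3 transcript quantified by TaqMan qRT-PCR against three housekeeping genes after 48 h chemical exposure of HepaRG cells. Eight-point half-log series, top 100 uM, 0.5% DMSO vehicle; phenobarbital 1mM induction control; up- or down-regulation fitted.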

Read-out in experiment [7]: CFLAR gene, CFLAR (gene 8837)
In words: LTEA_HepaRG_CFLAR: Life Technologies and Expression Analysis (LTEA) Assay for CFLAR gene using HepaRG (AID 2283455). The essentials:
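Transcript level by qRT-PCR (normalized to ACTB, GAPDH and POLR2A) after 48 h chemical exposure of HepaRG cells, top concentration 100 uM with half-log steps, 0.5% DMSO vehicle, duplicates; fitted bidirectionally against DMSO baseline.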

Read-out in experiment [8]: Forkhead box O1 (FOXO1), FOXO1 (gene 2308)
Kind of experiment: LTEA_HepaRG_FOXO1: Life Technologies and Expression Analysis (LTEA) Assay for Forkhead box O1 (FOXO1) using HepaRG (AID 2283456). The essentials:
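FOXO1 transcript quantified by qRT-PCR after 48 h chemical exposure (top 100 uM, half-log steps, 0.5% DMSO) of HepaRG cells, housekeeping-normalized (ACTB/GAPDH/POLR2A). Changes fitted in both directions relative to vehicle.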

Read-out in experiment [9]: growth arrest and DNA damage 45 (GADD45A), GADD45A (gene 1647)
In words: LTEA_HepaRG_GADD45A: Life Technologies and Expression Analysis (LTEA) Assay for growth arrest and DNA damage 45 (GADD45A) using HepaRG (AID 2283458). In short, it runs like this:
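Transcript induction or loss, quantified by TaqMan qRT-PCR against three housekeeping genes, is the read-out. HepaRG cells received chemicals for 48 h across eight half-log concentrations from 100 uM in 0.5% DMSO; gain and loss fitted relative to DMSO.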

Read-out in experiment [10]: Forkhead box O3 (FOXO3), FOXO3 (gene 2309)
Kind of experiment: LTEA_HepaRG_FOXO3: Life Technologies and Expression Analysis (LTEA) Assay for Forkhead box O3 (FOXO3) using HepaRG (AID 2283459). The essentials: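 FOXO3 transcript measured by qRT-PCR (normalized to ACTB, GAPDH, POLR2A) after 48 h exposure of HepaRG cells in serum-free induction medium. Duplicates, eight half-log concentrations up to 100 uM, 0.5% DMSO; gain or loss fitted against DMSO.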

Read-out in experiment [11]: ABC Transporter (ABCB1), ABCB1 (gene 5243)
In words: LTEA_HepaRG_ABCB1: Life Technologies and Expression Analysis (LTEA) Assay for ABC Transporter (ABCB1) using HepaRG (AID 2283460). The essentials:
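ABCB1 transcript level measured by TaqMan qRT-PCR against three housekeeping genes after 48 h chemical exposure of differentiated HepaRG cells. Top concentration 100 uM, half-log steps, eight points, 0.5% DMSO vehicle; bidirectional fit relative to DMSO.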

Read-out in experiment [12]: growth arrest and DNA damage 45 (GADD45B), GADD45B (gene 4616)
Kind of experiment: LTEA_HepaRG_GADD45B: Life Technologies and Expression Analysis (LTEA) Assay for growth arrest and DNA damage 45 (GADD45B) using HepaRG (AID 2283461). The essentials: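 Differentiated human HepaRG cells in serum-free induction medium exposed 48 h in duplicate to eight concentrations, top 100 uM, half-log steps, 0.5% DMSO. GADD45B mRNA by TaqMan qRT-PCR, normalized to ACTB, GAPDH, POLR2A; bidirectional fit versus DMSO.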

Read-out in experiment [13]: ABC Transporter (ABCB11), ABCB11 (gene 8647)
Kind of experiment: LTEA_HepaRG_ABCB11: Life Technologies and Expression Analysis (LTEA) Assay for ABC Transporter (ABCB11) using HepaRG (AID 2283463). In short, it runs like this: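 ABCB11 transcript levels quantified by TaqMan qRT-PCR against three housekeeping genes after 48 h chemical exposure of HepaRG cultures. Concentrations up to 100 uM in half-log steps, 0.5% DMSO vehicle; both induction and suppression scored.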

Read-out in experiment [14]: Broad substrate specificity ATP-binding cassette transporter ABCG2 (Homo sapiens) (UniProt Q9UNQ0)
Kind of experiment: LTEA_HepaRG_ABCG2: Life Technologies and Expression Analysis (LTEA) Assay for ABC Transporter (ABCG2) using HepaRG (AID 2283465). In short, it runs like this:
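ABCG2 transcript was quantified by TaqMan qRT-PCR against three housekeeping genes in HepaRG cells. Cells were treated in duplicate for 48 h across an 8-point half-log series up to 100 uM, with 0.5% DMSO vehicle. Gain or loss versus DMSO was fit.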

Read-out in experiment [15]: ATP-citrate lyase (ACLY), ACLY (gene 47)
Kind of experiment: LTEA_HepaRG_ACLY: Life Technologies and Expression Analysis (LTEA) Assay for ATP-citrate lyase (ACLY) using HepaRG (AID 2283466). In short, it runs like this: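 ACLY mRNA quantified by qRT-PCR on Fluidigm arrays against three housekeeping genes, after 48 h chemical treatment of HepaRG cells (top concentration 100 uM, half-log steps, 0.5% DMSO vehicle). Up- or down-regulation fitted relative to DMSO.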

Read-out in experiment [16]: Peroxisomal acyl-coenzyme A oxidase 1 (ACOX1) gene, ACOX1 (gene 51)
In words: LTEA_HepaRG_ACOX1: Life Technologies and Expression Analysis (LTEA) Assay for Peroxisomal acyl-coenzyme A oxidase 1 (ACOX1) gene using HepaRG (AID 2283467). In short, it runs like this:
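ACOX1 transcript levels were quantified by TaqMan qRT-PCR against three housekeeping genes after 48 h chemical exposure of differentiated human HepaRG cells. Exposure used eight half-log steps topping at 100 uM, 0.5% DMSO vehicle, in duplicate. Bidirectional curve fits were made relative to DMSO.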

Read-out in experiment [17]: Alkaline Phosphatase, Placental (ALPP) gene, ALPP (gene 250)
In words: LTEA_HepaRG_ALPP: Life Technologies and Expression Analysis (LTEA) Assay for Alkaline Phosphatase, Placental (ALPP) gene using HepaRG (AID 2283468). The essentials: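 HepaRG cells plated 48 h, then exposed in duplicate for 48 h in serum-free induction medium to 8-point half-log series from 100 uM in 0.5% DMSO. ALPP mRNA by TaqMan qRT-PCR, normalized to ACTB/GAPDH/POLR2A; bidirectional fit versus DMSO.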

Sequence of Broad substrate specificity ATP-binding cassette transporter ABCG2 (Homo sapiens) (Q9UNQ0 whole entry, looked up): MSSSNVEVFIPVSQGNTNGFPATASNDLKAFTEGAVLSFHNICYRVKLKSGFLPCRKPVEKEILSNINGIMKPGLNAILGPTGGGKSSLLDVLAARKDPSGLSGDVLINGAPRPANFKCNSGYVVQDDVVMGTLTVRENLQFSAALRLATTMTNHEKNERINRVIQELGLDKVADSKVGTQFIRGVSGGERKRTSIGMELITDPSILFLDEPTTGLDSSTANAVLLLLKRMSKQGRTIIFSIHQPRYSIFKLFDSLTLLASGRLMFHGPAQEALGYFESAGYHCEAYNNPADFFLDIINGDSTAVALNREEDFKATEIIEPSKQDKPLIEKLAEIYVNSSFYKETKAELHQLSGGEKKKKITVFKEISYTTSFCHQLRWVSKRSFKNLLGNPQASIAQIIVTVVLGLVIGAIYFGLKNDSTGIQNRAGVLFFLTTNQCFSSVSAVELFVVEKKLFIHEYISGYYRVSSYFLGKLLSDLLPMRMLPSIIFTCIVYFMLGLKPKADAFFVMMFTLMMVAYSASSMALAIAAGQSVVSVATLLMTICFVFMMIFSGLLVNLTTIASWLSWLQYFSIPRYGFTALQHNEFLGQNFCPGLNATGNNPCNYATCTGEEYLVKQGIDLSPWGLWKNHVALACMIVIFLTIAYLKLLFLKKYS
Sequence of Fatty acid synthase (Homo sapiens) (P49327 whole entry, looked up): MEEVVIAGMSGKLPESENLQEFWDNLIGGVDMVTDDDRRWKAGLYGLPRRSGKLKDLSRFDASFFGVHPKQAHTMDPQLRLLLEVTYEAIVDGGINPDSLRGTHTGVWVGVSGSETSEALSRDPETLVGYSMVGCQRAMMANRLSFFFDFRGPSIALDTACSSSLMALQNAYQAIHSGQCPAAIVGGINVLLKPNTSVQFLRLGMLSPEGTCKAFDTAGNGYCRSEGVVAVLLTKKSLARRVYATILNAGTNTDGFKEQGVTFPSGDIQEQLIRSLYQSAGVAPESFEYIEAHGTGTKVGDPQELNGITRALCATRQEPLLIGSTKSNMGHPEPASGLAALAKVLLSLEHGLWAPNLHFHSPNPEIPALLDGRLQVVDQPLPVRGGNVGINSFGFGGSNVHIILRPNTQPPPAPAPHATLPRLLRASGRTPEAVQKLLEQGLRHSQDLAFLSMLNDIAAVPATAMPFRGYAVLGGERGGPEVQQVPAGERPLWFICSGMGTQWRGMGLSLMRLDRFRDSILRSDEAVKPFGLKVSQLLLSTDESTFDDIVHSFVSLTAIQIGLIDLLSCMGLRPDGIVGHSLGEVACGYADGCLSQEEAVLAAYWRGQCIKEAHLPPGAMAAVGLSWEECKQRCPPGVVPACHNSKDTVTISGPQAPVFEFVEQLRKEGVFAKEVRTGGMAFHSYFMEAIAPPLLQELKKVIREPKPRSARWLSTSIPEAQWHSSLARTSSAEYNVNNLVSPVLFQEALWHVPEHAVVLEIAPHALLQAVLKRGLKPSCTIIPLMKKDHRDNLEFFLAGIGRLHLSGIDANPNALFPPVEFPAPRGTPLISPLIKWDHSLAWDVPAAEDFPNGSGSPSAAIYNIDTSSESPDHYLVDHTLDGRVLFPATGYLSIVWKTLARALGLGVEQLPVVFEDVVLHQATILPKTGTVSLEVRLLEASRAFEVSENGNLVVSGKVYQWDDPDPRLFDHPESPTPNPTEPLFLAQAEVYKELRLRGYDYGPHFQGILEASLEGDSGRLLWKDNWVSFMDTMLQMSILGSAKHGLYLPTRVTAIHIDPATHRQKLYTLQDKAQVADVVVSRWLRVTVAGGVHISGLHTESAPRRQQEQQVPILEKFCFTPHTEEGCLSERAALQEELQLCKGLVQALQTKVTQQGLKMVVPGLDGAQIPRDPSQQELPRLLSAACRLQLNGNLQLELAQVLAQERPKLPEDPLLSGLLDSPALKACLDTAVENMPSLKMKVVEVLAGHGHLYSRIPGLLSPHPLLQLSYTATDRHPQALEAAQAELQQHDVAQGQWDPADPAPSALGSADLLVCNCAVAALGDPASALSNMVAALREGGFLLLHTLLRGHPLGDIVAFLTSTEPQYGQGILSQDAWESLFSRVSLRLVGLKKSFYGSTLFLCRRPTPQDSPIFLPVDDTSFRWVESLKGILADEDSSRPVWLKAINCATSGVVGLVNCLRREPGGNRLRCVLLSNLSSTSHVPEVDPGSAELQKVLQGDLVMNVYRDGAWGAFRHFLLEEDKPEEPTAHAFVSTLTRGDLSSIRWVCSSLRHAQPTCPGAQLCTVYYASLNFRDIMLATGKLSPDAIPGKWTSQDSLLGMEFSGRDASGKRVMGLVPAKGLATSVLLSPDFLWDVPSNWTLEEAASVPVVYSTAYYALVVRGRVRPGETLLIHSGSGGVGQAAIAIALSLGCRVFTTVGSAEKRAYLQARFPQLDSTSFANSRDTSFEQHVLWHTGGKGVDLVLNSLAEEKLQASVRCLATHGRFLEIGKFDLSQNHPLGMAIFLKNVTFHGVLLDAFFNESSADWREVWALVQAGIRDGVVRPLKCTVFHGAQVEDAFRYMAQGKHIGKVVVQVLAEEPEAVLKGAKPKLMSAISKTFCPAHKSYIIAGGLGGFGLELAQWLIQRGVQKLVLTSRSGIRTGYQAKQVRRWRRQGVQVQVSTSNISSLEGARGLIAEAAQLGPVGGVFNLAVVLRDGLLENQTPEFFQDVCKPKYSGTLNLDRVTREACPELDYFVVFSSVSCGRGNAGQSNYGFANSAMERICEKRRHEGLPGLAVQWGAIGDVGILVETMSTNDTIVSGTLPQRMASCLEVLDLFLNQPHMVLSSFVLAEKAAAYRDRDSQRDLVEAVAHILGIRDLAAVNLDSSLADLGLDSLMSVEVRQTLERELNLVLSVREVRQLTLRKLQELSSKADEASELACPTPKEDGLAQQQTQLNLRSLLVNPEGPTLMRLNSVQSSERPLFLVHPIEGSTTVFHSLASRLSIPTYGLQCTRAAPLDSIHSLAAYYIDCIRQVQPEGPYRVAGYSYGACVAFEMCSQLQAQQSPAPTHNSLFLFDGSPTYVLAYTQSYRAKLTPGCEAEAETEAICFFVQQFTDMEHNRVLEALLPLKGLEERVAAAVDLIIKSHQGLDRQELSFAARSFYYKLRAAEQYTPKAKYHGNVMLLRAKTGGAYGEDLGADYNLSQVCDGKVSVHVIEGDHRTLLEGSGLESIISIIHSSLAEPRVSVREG

Take `ClCC(Cl)CCl`: the call in [1], in experiment [2], in [3], in experiment [4], in [5] and in [6] was inactive. For the same compound, the compound was called inactive in [7], in experiment [8], in experiment [9], in experiment [10], in [11] and in experiment [12]. For the same compound, the compound was called inactive in [13], in experiment [14], in experiment [15], in experiment [16] and in [17].
With `Oc1cccc2cccnc12`, the result in experiment [1], in experiment [2], in experiment [3], in [4], in experiment [5] and in experiment [6] was inactive. Moreover, the result in [7], in [8], in experiment [9], in [10], in experiment [11] and in [12] was inactive. Also, the compound was called inactive in experiment [13], in experiment [14], in experiment [15], in experiment [16] and in experiment [17].
The AC50 is the midpoint of the concentration-response curve, whichever way the signal moves. `O=C1C2(Cl)C3(Cl)C4(Cl)C(Cl)(Cl)C5(Cl)C3(Cl)C1(Cl)C5(Cl)C24Cl` (stereo not given): the AC50 in [1] was 93.5 µM (active); in [2], 91.9 µM (active); in [3], 93 µM (active); in [4], 92.9 µM (active); in [5] it was 93.5 µM (active); in [6], 22.6 µM (active). Further, the AC50 in experiment [8] is 93.5 µM (active); in [10], 93.2 µM (active); in [11] it was 91.8 µM (active); in [12], 93 µM (active); in experiment [14], 15.8 µM (active); in [15], 93.1 µM (active). Moreover, the AC50 in experiment [16] is 0.0893 µM (active); in experiment [17], 26.7 µM (active). Further, the compound was classed as inactive in experiment [7], in experiment [9] and in [13].
Turning to `NC(=O)O`, the result in [1], in experiment [3], in experiment [4], in experiment [5], in experiment [6] and in experiment [7] was inactive. Besides, the compound was called inactive in experiment [8], in experiment [9], in [10], in experiment [11], in experiment [12] and in experiment [13]. In addition, the call in [14], in experiment [15], in experiment [16] and in experiment [17] was inactive.
`CC(=O)[O][Hg][c]1ccccc1`: the AC50 in experiment [1] is 2.25 µM (active); in [3] it was 0.174 µM (active); in experiment [4] it was 3.75 µM (active); in [5] it was 13.3 µM (active); in experiment [6] it was 16.9 µM (active); in experiment [7], 16.8 µM (active). The AC50 in experiment [8] is 12.9 µM (active); in [9], 16.3 µM (active); in experiment [10] it was 14.5 µM (active); in [11], 24.1 µM (active); in experiment [13], 1.22 µM (active); in experiment [15] it was 23.3 µM (active). Moreover, the figures for the AC50 in experiment [16] and in experiment [17] were 15.2 µM (active) and 0.646 µM (active), respectively. The compound was classed as inactive in experiment [12] and in [14].
As to `CC(C)(OO)c1ccccc1`, the result in experiment [1], in experiment [2], in [3], in experiment [4], in experiment [5] and in [6] was inactive. Besides, the result in experiment [7], in experiment [8], in [9], in [10], in [11] and in experiment [12] was inactive. Further, the call in experiment [13], in [14], in [15], in experiment [16] and in experiment [17] was inactive.
